Rows were chosen to be rich in hits. Some 19% of all compounds tested hit in one or more screens of this group.
ELG1 repair inh = qHTS screen for small molecules that inhibit ELG1-dependent DNA repair in human embryonic kidney (HEK293T) cells expressing luciferase-tagged ELG1; HEK293T ELG1-luciferase reporter, luminescence, 16 h; DNA damage induced by 5-fluorouridine; Potency, µM (series often up to 46.1 µM), most hits filed as inhibitors; 2.3% of 330,000 active; AID 504467, 2011; also: nearly all actives have a fitted effect of over 55% in size
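Overnight (16 hr) co-exposure of 2,000 cells/well to 5-fluorouridine and compound at 37 °C preceded detection. Luciferase was quantified via ONE-Glo luminescence; loss of signal denotes inhibition.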
DT40 TDP1 no CPT = qHTS for Inhibitors of human tyrosyl-DNA phosphodiesterase 1 (TDP1): qHTS in cells in absence of CPT; DT40 Tdp1-/- hTDP1 cells, no CPT, ATP luminescence, 48 h; Potency, µM (top dose mostly 46.2 µM), usual class: inhibitors; 15% of 420,000 active; AID 686978, 2013; also: nearly all actives have a fitted effect of over 55% in size
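Seeded 400 DT40-hTDP1 cells/well (vehicle DMSO, no 20 nM CPT); pinned compounds; ≥48 hr at 37 °C; CellTiter-Glo luminescence as viability measure.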
IL1B secr inh = qHTS for Inhibitors of Inflammasome Signaling: IL-1-beta AlphaLISA Primary Screen; THP-1 LPS/ATP IL-1B secretion, AlphaLISA, 16 h; active compounds read low; activity change, % at 57.5 µM; 4.7% of 360,000 active; in the data active = activity change below about -50%; inconclusive = mostly about -30% to -49%
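Secreted IL-1B measured by AlphaLISA bead assay after 16 h compound exposure of THP-1 cells; compounds (final up to 57.5 uM) added 1 h before LPS (250 ng/mL) and ATP (1.25 mM) stimulation; lower signal means less secretion.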
TDP1 block = qHTS Assay for Inhibitors of Tyrosyl-DNA Phosphodiesterase (TDP1); Tyrosyl-DNA phosphodiesterase 1 (Homo sapiens), Q9NUW8; recombinant TDP1, AlphaScreen DNA substrate cleavage; Potency, µM (series often up to 130 µM), actives largely listed as inhibitors; 0.28% of 350,000 active; also: nearly all actives have a fitted effect of over 40% in size
Target sequence (Q9NUW8 whole entry, looked up): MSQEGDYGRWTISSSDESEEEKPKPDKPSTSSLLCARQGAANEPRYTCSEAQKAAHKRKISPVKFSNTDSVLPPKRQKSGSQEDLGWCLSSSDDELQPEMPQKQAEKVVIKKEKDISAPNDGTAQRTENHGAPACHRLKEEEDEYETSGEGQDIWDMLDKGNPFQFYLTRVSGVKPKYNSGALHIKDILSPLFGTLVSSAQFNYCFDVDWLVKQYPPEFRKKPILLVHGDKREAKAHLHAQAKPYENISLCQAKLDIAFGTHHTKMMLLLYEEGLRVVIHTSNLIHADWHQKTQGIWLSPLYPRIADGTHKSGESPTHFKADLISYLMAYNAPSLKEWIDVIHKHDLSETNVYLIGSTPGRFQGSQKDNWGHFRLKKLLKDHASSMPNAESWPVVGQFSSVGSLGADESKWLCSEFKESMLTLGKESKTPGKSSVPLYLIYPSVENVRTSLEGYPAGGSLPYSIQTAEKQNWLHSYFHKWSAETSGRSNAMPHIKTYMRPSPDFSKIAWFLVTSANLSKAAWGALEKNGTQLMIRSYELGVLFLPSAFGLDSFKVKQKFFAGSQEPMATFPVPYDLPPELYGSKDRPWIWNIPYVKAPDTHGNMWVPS
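Recombinant human Tdp1 (E. coli-expressed, 1 nM final) preincubated with compounds 15 min at room temperature, then 5'-biotin/3'-phosphotyrosine-FITC DNA substrate (15 nM final) added for 5 min. AlphaScreen beads (10 ug/ml final) added 10 min; cleavage lowers signal.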
Giardia kill = Small Molecules that selectively kill Giardia lamblia: qHTS. Giardia lamblia trophozoite viability. activity change, % at 7.66 µM, hits read low. 0.15% of 340,000 active; in the data active = activity change below about -80%; inconclusive = between about -30% and that limit;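 also: parasites exposed to compound for two days anaerobically before the ATP read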
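Viability, read as ATP luminescence: trophozoites at 100 cells/well, compound added, 48 hrs anaerobic at 37 deg C, then 15-30 min room-temperature development before reading.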
TDP1 cell CPT = qHTS for Inhibitors of human tyrosyl-DNA phosphodiesterase 1 (TDP1): qHTS in cells in presence of CPT; chicken DT40 Tdp1-/-;hTDP1 cells + 20 nM CPT, ATP luminescence, 48 h; Potency, µM (doses to about 46.2 µM), usual class: inhibitors; 12% of 420,000 active; also: nearly all actives have a fitted effect of over 55% in size
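Cell growth measured by CellTiter-Glo luminescence after a minimum 48 h, 37 C compound exposure with 20 nM CPT in Tdp1-knockout DT40 cells stably expressing hTDP1, seeded 400/well; qHTS titration format.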
Numbers stand for hits; 0 = inactive; ? = inconclusive; - = no result shown; ! = repeats disagree; [ ] = remark or other dose. Unless noted, calls follow the shape of the dose curve; as a rule, active = well fitted curve in the direction sought with a large enough effect; inconclusive = small, poorly fitted or top-dose-only effect, or another doubt; inactive = no such curve, though single readings can be large; an effect the other way counts as inactive or inconclusive.

SMILES	ELG1 repair inh	DT40 TDP1 no CPT	IL1B secr inh	TDP1 block	Giardia kill	TDP1 cell CPT
CCOc1cc(C(N)=O)cc(Cl)c1OCC	0	23µM	0	0	0	?
Cc1cc(C)n(-c2cc(C(C)(C)C)nc3c(-c4ccc(Cl)cc4)cnn23)n1	0	?	0	0	0	11µM
COc1cc(/C=N/NC(=O)c2c(C)nnn2-c2nonc2N)ccc1O	0	0	0	0	0	0
COc1ccc(CNS(=O)(=O)NCc2ccc(C)cc2)cc1OC	20.6µM	16.4µM	0	0	0	?
Cc1[nH]c2ccccc2c1CCNC(=O)c1ccc2c(c1[N+](=O)[O-])C(=O)c1ccccc1C2=O	0	2.9µM	-103	0	0	4.6µM
CCOc1ccc(CCNC(=O)c2cc3cc4ccc(OC)cc4nc3s2)cc1OCC	-	?	-	0	-	0
N#CC1=C(N)N(c2ccccc2)C(c2cccc([N+](=O)[O-])c2)C1(C#N)C#N (stereo not given)	0	16µM	0	0	0	?
Cc1cccc(N2C(N)=C(C#N)C(C#N)(C#N)C2c2ccccc2)c1 (stereo not given)	-	10µM	0	0	0	21µM
Cc1ccc2c(Sc3ccc(Cl)cc3)c(C(=O)NCCC(C)C)[nH]c2c1	-	?	-	0	-	0
COC(=O)c1ccc2nc(-c3ccc(F)cc3)c(Cc3ccsc3)n2c1	-	18µM	0	-	-	?
Cc1ccc(C(=O)NNC(=S)NC(=O)c2ccco2)cc1	?	11.6µM	0	0	0	7.31µM
CCc1ccc(-c2cc3c(=O)n(CC(=O)N4CCCCCC4)nc(C)n3n2)cc1	0	0	0	0	0	0
CC1(C)C(=O)NCCN1C(=O)CSc1nccc(-c2ccc(Br)cc2)n1	0	16µM	0	0	0	?
CC1=C(C(=O)OC2CCCCCCC2)C(c2cc3c(cc2Br)OCO3)CC(=O)N1 (stereo not given)	0	?	-58.5	0	0	?
C[C@H](NC(N)=O)C(=O)OCC(=O)NCc1cccs1	0	0	0	0	0	0
COc1ccc(NC(=O)CSc2nnc(-c3cccnc3)s2)cc1	0	0	0	0	0	0
COc1ccc(/C=N\NC(=O)c2c(C)nc3ccc(Br)cn23)cc1	0	0.731µM	0	0	0	0.581µM
COc1ccc(-c2cc(=O)oc3c(C)c(O)ccc23)cc1	8.2µM	3.26µM	0	-	0	7.31µM
O=C1CCCN1c1ccc(S(=O)(=O)NCCc2ccc(Cl)cc2)cc1	0	?	0	0	0	?
NC(N)=NC(N)=Nc1ccc(O)cc1	0	0	0	0	0	0
Cc1ccc(Cn2nnc3c(=O)[nH]c(C4CCCN(C(=O)Nc5ccc(F)cc5F)C4)nc32)cc1 (stereo not given)	?	0	0	0	0	?
CCc1nc2c(OCc3ccc(F)c(F)c3)cccn2c1N(C)C(=O)c1ccc(OC)cc1	-	23.1µM	0	-	-	16.4µM
N#CC1=C(N)C2=CCCC[C@H]2[C@H](c2ccccc2)C1(C#N)C#N	0	?	-56	0	0	?
CS(=O)(=O)Nc1cc2c3c(c1)CCC(=O)N3CCC2	?	0	0	0	0	0
OCc1ccccc1-c1nc(NCC2CC2)nc2ccsc12	-	?	0	-	-	?
SMILES	ELG1 repair inh	DT40 TDP1 no CPT	IL1B secr inh	TDP1 block	Giardia kill	TDP1 cell CPT
CCN1C(=O)[C@H]2[C@@H](c3ccc(-c4ccc(OC)cc4)c(OC)c3)N[C@@](CC(C)C)(C(=O)OC)[C@H]2C1=O	0	?	0	0	0	?
COc1ccc(/C=C2\Sc3ccc(C(=O)N4CCN(Cc5ccccc5)CC4)cc3N(C)C2=O)cc1OC	23µM	3.3µM	0	0	0	5.2µM
Cc1ccccc1Cn1cnc2ccccc21	0	20.6µM	0	0	0	18.4µM
Cc1cccc(CSc2ncc(CO)n2Cc2ccc(F)cc2)c1	-	16µM	-	0	-	21µM
Nn1c(Nc2ccccc2)nc2sc3c(c2c1=O)CCC3	?	2.91µM	0	0	0	1.03µM
O=S(=O)(c1ccccc1)c1nc(-c2ccccc2Cl)oc1N1CCCCCC1	-	21µM	-	0	-	?
CSc1ncc(C(=O)Nc2ccc(Cl)cc2)c(C)n1	0	?	0	-	0	0
Nc1[nH]c2cc([N+](=O)[O-])ccc2c1-c1ccccn1	0	?	0	0	0	15µM
Cc1cc(C(=O)c2ccccc2)c(NC(=O)CCl)s1	0	23.1µM	-100.4	0	0	9.2µM
Cc1cccc(NS(=O)(=O)c2ccc3c(c2)oc(=O)n3C)c1C	0	?	0	-	0	0
S=C1NC[C@H](CC2CCCCC2)N1CCCCC1CCCCC1	0	?	0	0	0	16µM
Cc1ccc(NC(=O)CSc2c3c(nc4ccccc24)CCCC3)cc1F	-	15µM	-	0	-	?
O=c1[nH]c(=O)n(Cc2ccc(Oc3ccccc3)cc2)cc1Br	0	-	-	-	-	-
CCc1nnc(NC(=O)c2ccc(S(=O)(=O)N3CCCC(C)C3)cc2)s1 (stereo not given)	0	0	0	0	0	0
O=C(CSc1nnnn1-c1ccc(O)cc1)c1cc2ccccc2o1	?	?	0	0	0	13µM
O=C(Nc1ccncc1)c1c(F)c(F)c(F)c(F)c1F	0	0	-95.7	-	?	0
Cc1ccc([N+](=O)[O-])cc1NC(=O)c1ccc(C(C)(C)C)cc1	?	13µM	?	0	0	?
CC(=O)c1cn(CCOc2ccccc2C)c2ccccc12	?	5.8µM	0	-	0	8.2µM
O=C(Nc1ccc(Cc2ccncc2)cc1)c1ccc([N+](=O)[O-])o1	0	?	-96	0	-88	?
CC1=CC(C)(C)N(S(=O)(=O)c2ccc(F)cc2)c2ccccc21	0	?	0	0	0	25.9µM
COc1ccc(CC(=O)NCc2ccc3c(c2)CCN3C(=O)c2ccc(C)cc2)cc1OC	-	11.6µM	-	0	-	13µM
O=C(CN1CCC(C(=O)c2ccc(F)cc2)CC1)Nc1ccccc1	0	0	0	0	0	?
CCC(Oc1ccccc1)C(=O)Nc1nnc(S(=O)(=O)N(CC)CC)s1 (stereo not given)	-	0	-	0	-	0

Bioassay records (PubChem)
